Screen size: about 280,000 compounds; about 100 (0.036%) were called active. About 11% were inconclusive and are not listed. The sample holds actives, similar compounds and a random draw of the others, so the mix is not that of the screen. Calls come from the whole dose curve; as a rule, active = well fitted inhibition curve with a large enough effect in the signal ratio, with a control signal flat (not every such curve was filed as active); inconclusive = small, poorly fitted or top-dose-only effect, or effect the other way, or a change in a side signal; inactive = no such curve, though single readings can be large or run the other way; the % refers to the signal ratio.
What follows are compounds tested against Muscleblind-like protein 1 (Homo sapiens) (UniProt Q9NR56) (assay: qHTS Assay for Inhibitors of MBNL1-poly(CUG) RNA binding). Settings: TR-FRET MBNL1-His/biotin-(CUG)12 binding, 665/545 ratio; series mostly up to 57.5 µM.
Chain of Muscleblind-like protein 1 (Homo sapiens) (Q9NR56 whole entry, looked up): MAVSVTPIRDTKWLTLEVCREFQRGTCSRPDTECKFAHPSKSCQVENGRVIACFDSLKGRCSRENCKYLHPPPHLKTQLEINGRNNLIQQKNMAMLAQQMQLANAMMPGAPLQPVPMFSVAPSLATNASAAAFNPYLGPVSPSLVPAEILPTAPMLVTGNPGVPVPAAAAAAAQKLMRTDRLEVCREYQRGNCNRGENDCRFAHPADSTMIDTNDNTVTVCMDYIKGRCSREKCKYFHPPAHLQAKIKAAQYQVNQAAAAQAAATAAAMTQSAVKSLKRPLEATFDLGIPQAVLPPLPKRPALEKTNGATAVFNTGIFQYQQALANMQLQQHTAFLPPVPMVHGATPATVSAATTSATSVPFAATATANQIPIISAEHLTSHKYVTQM
Excerpt: NIH Chemical Genomics Center [NCGC] NIH Molecular Libraries Probe Production Centers Network [MLPCN] MLPCN Grant: R03 MH087421-01 Assay Submitter (PI): Charles Thornton NCGC Assay Overview: Expanded CTG repeats in the 3' untranslated region of the DM protein kinase (DMPK) gene causes type I myotonic dystrophy (DM1). DM1 is a multi-systemic disease with a prevalence of 1/7000. Clinical features include myotonia, progressive muscle weakness and wasting, cardiac arrhythmia, insulin resistance, hypersomnolence, cataracts, and other symptoms. The pathogenic effect of expanded CTG repeats stems from deleterious effects of the mutant transcript. CUGexp mRNA accumulates in nuclear foci and sequesters proteins of the muscleblind family, of which MBNL1 is the most common family member in skeletal muscles. The binding interaction between MBNL1 and CUGexp tracts leads to deregulation of alternative splicing and is therefore a key molecular step in the pathogenesis of DM1. To target this binding interaction, we optimized a protein-RNA binding assay in 1536-well format for identification of small molecule inhibitors of biotinylated (CUG)12 and his-tagged MBNL1 binding. Protein-RNA complex of MBNL1-His and Biotin-(CUG)12 captures the detection reagents terbium-labeled anti-His antibody and streptavidin conjugated XL665. This brings the terbium label within close proximity to XL665 to allow time-resolved fluorescence resonance energy transfer (TR-FRET). Inhibitors of MBNL1-(CUG)12 binding will disrupt TR-FRET.
NCGC Assay Protocol Summary: This is a TR-FRET binding assay with MBNL1-His and Biotin-(CUG)12 RNA. The assay uses a ratiometric measurement. In the presence of MBNL1-(CUG)12 complex, the excitation energy is transferred to the XL665 acceptor label, causing emission at 665nm, while the 545nm donor signal […]. Data were normalized to the controls for basal activity (buffer only) and 100% activity (with MBNL1-(CUG)12). […] The final titration was 92 nM to 58 uM. (3) Add 1 ul of terbium labeled anti-His antibody (0.055 ng/ul final concentration) (4) Add 1 ul of streptavidin-XL665 (5 nM final concentration) (5) Incubate 60 min at room temperature (6) Detect the assay plate in a EnVision plate reader (PerkinElmer) with Ex=340 nm, Em1=665 nm and Em2=545 nm. Keywords: mytonic dystrophy type I, DM1, muscleblind like 1, MBNL1, CUG expansion, protein-RNA binding inhibitor, high throughput screening, MLSMR, MLSCN, NIH Roadmap, qHTS and NCGC
% is set by controls: 0 for no effect and ±100 for the full control effect.

Activity change, negative = inhibition, inactive:
COc1ccc(NC(=S)NCCNC(C)=O)cc1, Cc1sc2ncn(CC(=O)NCCN(C)C)c(=O)c2c1S(=O)(=O)N1CCC(C)CC1, O=C(c1ccccc1F)N(Cc1ccccc1)Cc1ccccc1, O=S(=O)(c1cccc(Cn2nnc(-c3ccc(F)cc3)n2)c1)N1CCOCC1, COc1ccc(COC(=O)c2ccc(Cl)c(S(=O)(=O)N3CCOCC3)c2)cc1F, Cc1ccc2nc(SCC(=O)NC3CCCC3)[nH]c2c1, COc1cc(CCC(=O)N2CCN(c3ccccc3Cl)CC2)cc(OC)c1OC, COc1ccc(CC(=O)N/N=C/c2cc([N+](=O)[O-])cc(Br)c2O)cc1, Nc1nc(Nc2ccccc2F)nc(NC2CCCCC2)c1[N+](=O)[O-], CCOc1c(OC)cccc1C(=O)NCC1(c2ccccc2)CCCC1, Cc1ccccc1C(=O)N1CCN(c2ccc(NC(=O)c3cccs3)cc2)CC1, COc1ccccc1NC(=O)C1CCN(C(=O)c2ccc(C(C)(C)C)cc2)CC1, Cc1ccccc1NC(=S)NC(=O)Cc1ccc(Cl)cc1, COc1ccc(C(=O)CC(=O)C(=O)Nc2cc([N+](=O)[O-])ccc2OC)cc1, CCCC[C@]12Cc3cc(OC)c(OC)cc3C(O1)C1=C(CC3(CCCCC3)OC1=O)O2 -1.93% [at 11.5 µM], CC(=O)N1CCOc2ccc(S(=O)(=O)N3CCN(c4cccc(C(F)(F)F)c4)CC3)cc21, CCNC(=O)N1CCCC(C(=O)c2ccc(-c3ccccc3)cc2)C1 (stereo unspecified), O=C(Nc1ccc(Cl)cc1)c1cccc(OC(=S)N2CCOCC2)c1, O=C(O)c1ccc2c(=O)n3c(nc2c1)/C(=C/c1ccc(OC(F)F)cc1OC(F)F)CC3, O=C(NCCCO)c1cc2c([nH]c3ccccc32)c(-c2ccc(F)cc2)n1, Cc1ccc2nc(-c3ccncc3)cc(C(=O)Nc3ccncc3)c2c1, CS(=O)(=O)N(CC(=O)N1CCOCC1)c1cccc(Cl)c1Cl, CN(C)C(=O)CCC(=O)N1CCCCC1C(=O)Nc1ccc(Oc2ccccc2F)cc1 (stereo unspecified), COc1ccc(CSc2nnnn2-c2ccc(O)cc2)cc1F, CSc1ccc(S(=O)(=O)N2CCC(C(=O)NCCc3ccccc3)CC2)cc1, O=C(NCc1ccccc1)c1onc(CSc2nc3ccccc3[nH]2)c1C(=O)NCc1ccccc1, CC(C)CN(Cc1c(O)ccc2c(=O)c(-c3ccccc3)coc12)CC(C)C, COc1cccc(CCNC(=O)c2cccc(NC(=O)C3=C(C)OCCS3)c2)c1, COc1cccc(CNS(=O)(=O)c2ccc3c(c2)CC(C)N3C(C)=O)c1 (stereo unspecified), Cc1ccc(-c2csc(NC3OC(=O)c4ccccc43)n2)cc1 (stereo unspecified), CCOCCCNc1nc(-c2ccccc2)nc2ccccc12, O=[N+]([O-])c1ccc(O)c(/C=N/Nc2ccccc2[N+](=O)[O-])c1, Cc1cc(Cl)ccc1C(=O)C1CCCN(C(=O)c2nonc2C)C1 (stereo unspecified), Cc1ccc(OCC(=O)Nc2ccc(C(=O)O)cc2NC(=O)COc2ccc(C)c(C)c2)cc1C, Cc1ccc(C)c(N2CCN(C(=O)CCCn3c(=O)c4cccn4c4cccnc43)CC2)c1, C=CCSc1nnc(N2C(=O)C(O)=C(C(=O)c3ccco3)C2c2ccc(F)cc2)s1 (stereo unspecified), CC1CN(C(=S)Nc2ccccc2F)CC(C)O1 (stereo unspecified), Cc1cc2c(c(=O)n1Cc1ccccc1)C1O[C@](CCCCN3C(=O)c4ccccc4C3=O)(Cc3ccccc31)O2 41.3% [at 11.5 µM], C/C(=N\NC(=O)c1ccoc1C)c1ccccc1O, COc1cccc(CN(C)CC(O)COC(c2ccccc2)c2ccccc2C)c1 (stereo unspecified), CCc1ccc(/C=N/NC(=O)c2nnn(-c3nonc3N)c2CN2CCc3ccccc32)cc1, O=C(Nc1ccc(F)cc1)c1ccc(S(=O)(=O)NCc2cccnc2)cc1, CN(Cc1ccccc1)C(=O)c1ccc(COc2ccccc2)cc1, Cc1cc(Cl)ccc1OCCCC(=O)Nc1cccc(-n2cnnn2)c1, COc1ccc(Oc2cn[nH]c2-c2ccc(OC)cc2O)cc1, O=C1OC2(CCCCC2)CC2=C1C1O[C@](c3ccsc3)(Cc3ccccc31)O2 -2.14% [at 11.5 µM], Cc1sc2ncn(CC(=O)NCCCC(=O)N3CCN(c4ccccc4F)CC3)c(=O)c2c1C, COc1cnc(-c2ccccn2)nc1Oc1ccc(C(C)(C)C)cc1, CC(=O)c1ccc(N2CCN(C(=O)C3CCN(S(=O)(=O)c4ccc5c(c4)CC(C)N5C(=O)C4CC4)CC3)CC2)cc1 (stereo unspecified), CC1(C(=O)NNC(=S)NCC2CCCO2)CC1(Cl)Cl (stereo unspecified), O=C(Nc1ccc(S(=O)(=O)N2CCCCCC2)cc1)c1c(F)cccc1F, Cc1[nH]c(C)c(S(=O)(=O)N2CCN(c3cccc(C(F)(F)F)c3)CC2)c1C(=O)N1CCCCC1, COc1ccc(-c2nc3ccccc3c(=O)n2CCc2ccc(O)cc2)cc1, CCOC(=O)N1CCC(N2Cc3cccc(C(=O)Nc4c(C)cccc4CC)c3C2=O)CC1, CCn1cc(CN2CCN(CC(C)(C)C)C(CCO)C2)c2ccccc21 (stereo unspecified), COC(=O)c1ccc(CN2CCCC(C(=O)Nc3cccc(-n4cnnn4)c3)C2)cc1 (stereo unspecified), CCC(C)[C@H](NC(=O)N1CCn2c1nc1ccccc12)C(=O)NCc1ccc(OC)cc1 (stereo partly specified), COc1cccc(C(=O)N/N=C(\C)c2cccc(NC(=O)c3ccc(F)cc3)c2)c1OC, COC(=O)c1cc(S(=O)(=O)N2CCN(c3cc(C)ccc3C)CC2)c[nH]1, CCOc1ccc(NC(=O)C(C)N2C(=O)c3ccccc3C2=O)cc1 (stereo unspecified), Cc1ccc(CS(=O)(=O)CCC(=O)NCc2ccc(F)cc2)cc1

— PubChem BioAssay AID2675 (National Center for Advancing Translational Sciences (NCATS), 2010)
